Bioassay records as filed in PubChem BioAssay.
The list is not random: actives were taken first. Their share in the collection is about 19%.
BCR signal inh – blocks chronic active B-cell receptor signaling | ABC-DLBCL IkBa-CBG/CBR reporter, luminescence ratio, 4 h | Potency, µM (top dose mostly 46.1 µM), inactives show at the highest dose activity change, negative = inhibition, actives largely listed as inhibitors | actives 0.05% (n = 340,000); active = well fitted inhibition curve with a large enough effect in the signal ratio, with a control signal flat, not every such curve was filed as active; inconclusive = small, poorly fitted or top-dose-only effect, or effect the other way, or a change in a side signal; the % refers to the signal ratio;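 note: potency is the fitted concentration of half-maximal effect; plate controls were basal doxycycline-induced cells for no effect and cells given 10 µM MG132 for full effect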
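TMD8 human ABC-DLBCL cells with doxycycline-inducible IκBα–green luciferase fusion and unfused red luciferase, in 0.5% FBS medium; compounds up to 46 uM, 4 h at 37C. Green/red luminescence ratio, filter-overlap corrected, fitted to concentration-response curves.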
SW480 rereplic – induces DNA re-replication in SW480 colon adenocarcinoma cells; Potency, µM (titrated, usually from 46.1 µM), for inactives: at the top dose re-replication activation, actives largely listed as activators; actives 1.8% (n = 340,000); SW480 DNA re-replication, Hoechst DNA content imaging, 48 h; AID 624297; note: potency is the fitted concentration of half-maximal effect; % of control where 0% means no effect; nearly all actives have a fitted effect of over 55% in size
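250 cells/well; 23 nL cpd via pin tool; 48 hr, 37 C, 5% CO2; Hoechst 40 min; imager read of total nuclear intensity, ex 405/em 500-530 nm.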
IL1B secr inh – inhibitors of inflammasome signaling (IL-1 beta secretion); AID 743279; activity change, % at 57.5 µM; THP-1 LPS/ATP IL-1B secretion, AlphaLISA, 16 h; stronger effect = lower value; actives 4.7% (n = 360,000); in the data active = activity change below about -50%; inconclusive = mostly about -30% to -49%; note: % is set by controls: 0 for no effect and ±100 for the full control effect
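Secreted IL-1B measured by AlphaLISA bead assay after 16 h compound exposure of THP-1 cells; compounds (final up to 57.5 uM) added 1 h before LPS (250 ng/mL) and ATP (1.25 mM) stimulation; lower signal means less secretion.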
MCF10A rerep – induces DNA re-replication in MCF 10a normal breast cells | MCF 10A DNA re-replication, Hoechst nuclear intensity, 48 h | Potency, µM (top dose mostly 46.1 µM), for the others: at the highest dose activity, positive = re-replication, usual class: activators | actives 2.9% (n = 350,000); note: potency is the fitted concentration of half-maximal effect; % of control where 0% means no effect; nearly all actives have a fitted effect of over 50% in size
TDP1 cell noCPT – qHTS for Inhibitors of human tyrosyl-DNA phosphodiesterase 1 (TDP1): qHTS in cells in absence of CPT | actives 15% (n = 420,000) | Potency, µM (doses to about 46.2 µM), inactives show top-dose activity change, negative = growth inhibition, usual class: inhibitors | DT40 Tdp1-/- hTDP1 cells, no CPT, ATP luminescence, 48 h | AID 686978, 2013; note: potency is the fitted concentration of half-maximal effect; % is set by controls: 0 for no effect and ±100 for the full control effect; nearly all actives have a fitted effect of over 55% in size
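Growth kinetics read by CellTiter-Glo luminescence after ≥48 hr at 37 °C. Cells: DT40 Tdp1-/- stably carrying human TDP1, 400 per well, compound exposure in the absence of CPT (DMSO vehicle).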
TDP1 cell CPT – DT40-hTDP1 cell growth loss with CPT; chicken DT40 Tdp1-/-;hTDP1 cells + 20 nM CPT, ATP luminescence, 48 h; Potency, µM (highest dose often 46.2 µM), inactives show at the top dose activity change, negative = growth inhibition, hits mostly inhibitors; actives 12% (n = 420,000); AID 686979; note: potency is the fitted concentration of half-maximal effect; % is set by controls: 0 for no effect and ±100 for the full control effect; nearly all actives have a fitted effect of over 55% in size
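Chicken DT40 Tdp1-/- cells stably complemented with human TDP1 were seeded at 400 cells/well in medium containing 20 nM camptothecin, exposed to pin-transferred compounds, and grown at 37 °C for at least 48 hr. Viability was read as ATP luminescence.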
Numbers without * were called inactive; ? = inconclusive; / = no result shown; [ ] = dose if it differs, or a comment. Unless noted, calls come from the whole dose curve; as a rule, active = well fitted curve in the direction sought with a large enough effect; inconclusive = small, poorly fitted or top-dose-only effect, or another doubt; inactive = no such curve, though single readings can be large; an effect the other way counts as inactive or inconclusive.

SMILES	BCR signal inh	SW480 rereplic	IL1B secr inh	MCF10A rerep	TDP1 cell noCPT	TDP1 cell CPT
O=C(c1ccc2c(c1)N(Cc1ccc(F)cc1)CCS2)N1CCOCC1	2%	1%	28	5%	?	?
COc1ccc(CCN(Cc2cccs2)S(=O)(=O)c2ccc(C(=O)O)cc2)cc1OC	16%	?	64	-3%	15%	-3%
CC(=O)c1sc(NC(=O)C2CC(=O)N(Cc3ccco3)C2)nc1-c1ccccc1 (centres undefined)	?	?	-95*	11%	-23%	-11%
O=C(c1cc2ccccc2oc1=O)N(Cc1ccco1)Cc1cccs1	9%	0%	-25	?	?	21µM*
Cc1cccc2cc(CN(Cc3cccs3)Cc3nnnn3Cc3ccccc3)c(=O)[nH]c12	-11%	1%	-50*	18%	23µM*	?
Cc1ccccc1Nc1nnc(SCC(=O)c2c(N)n(C3CC3)c(=O)[nH]c2=O)s1	?	-1%	33	11%	-8%	-2%
NNc1nc(Nc2ccccc2)nc(Nc2ccccc2)n1	4%	?	-24	?	?	16µM*
COc1ccc2cccc(N3CCN(CCNC(=O)c4ccc(F)cc4)CC3)c2c1	/	/	/	/	21µM*	19µM*
Cc1ccc(C2CC(c3cccs3)=NN2C(=O)CSc2nc(=O)n3ccc(C)cc3n2)cc1 (centres undefined)	8%	/	/	/	/	/
COc1ccc(C(=O)N2CCC[C@@]3(CCN(Cc4ccccc4OC)C3)C2)cc1	/	/	/	/	?	3%
Cc1cc(C(=O)NCc2nnc3n2CCN(Cc2ccc(C)c(C)c2)CC3)c(C)o1	/	/	/	/	-1%	10%[9.04 µM]
CCOC(=O)C[n+]1c(C)sc2ccc(OC)cc21	?	11%[9.22 µM]	-28	?	8.2µM*	8.2µM*
Cc1ccc(C(=O)CC(=O)c2ccccc2)cc1	?	4%	-2	-6%	?	?
CC1=Nc2ccccc2/C1=C/c1c(N)n2c(S(=O)(=O)CC(C)C)nsc2nc1=O	?	2%	-2	15µM*	-3%	-1%
O=S(=O)(NC1CCCCC1)c1cccc(-c2nnc(-c3ccccc3)o2)c1	-3%	-6%	?	7%	15µM*	?
CC1(c2ccc([N+](=O)[O-])cc2)NC(=O)N(CC(=O)Nc2ccc(N3CCCCC3)cc2)C1=O (centres undefined)	3%	2%	-2	7%	18µM*	?
CCCn1c(CCC(=O)Nc2cccc(C)c2C)nc2cccnc21	/	/	/	/	?	-30%
C[C@H](C(=O)CC(=O)OC(C)(C)C)[C@H](O)c1ccccc1	-15%	-4%[9.22 µM]	34	6%	-1%	12%
COc1ccc([C@H]2CC(=O)C=C(c3cc(C=O)ccc3OC)C2)cc1OC	-4%	?	0	89%	?	?
COc1ccc(S(=O)(=O)N2CCOCC2)cc1NC(=O)c1ccc2c(c1)OCO2	-1%	3%	0	?	-4%	-27%
COc1cc(C(=O)OCC(=O)N2CCC(Cc3ccccc3)CC2)cc(OC)c1OC	?	-2%	-15	19%	16µM*	?
O=C(NC1CCCCC1)C(c1ccncc1)N(Cc1ccc(F)cc1)C(=O)c1ccccn1 (centres undefined)	0%	-3%	-3	14%	-8%	11%
Cc1ccc(-n2c(C)cc(C(=O)CSc3nnnn3C)c2C)cc1	5%	-4%	?	?	21µM*	18µM*
Cc1ccc(CNC(=S)Nc2ccc(C)c([N+](=O)[O-])c2)cc1	-6%	-3%	13	?	15µM*	23µM*
CC1CN(C(=O)N2CCC(C(=O)NCCCc3ccccc3)CC2)c2ccccc2O1 (centres undefined)	/	/	/	/	?	21µM*
SMILES	BCR signal inh	SW480 rereplic	IL1B secr inh	MCF10A rerep	TDP1 cell noCPT	TDP1 cell CPT
Cc1noc(C)c1C(=O)OCC(=O)Nc1ccccc1C(=O)NC(C)c1ccccc1 (centres undefined)	8%	10%	-10	20%	21µM*	29µM*
CC1CN(C(=O)N2CCC(C(=O)NCc3ccco3)CC2)c2ccccc2O1 (centres undefined)	/	/	/	/	-19%	5%
COc1ccccc1CNc1nc(NCc2ccc(C(C)C)cc2)c2sccc2n1	/	/	-83*	/	2.9µM*	9.2µM*
COc1cccc(OC)c1C(=O)NC(=S)N1CCCCC1c1cccnc1 (centres undefined)	?	-14%	-20	5%	4%	6%
CC(C)c1nc(SCC(=O)NC2CCCCC2)c2ccccc2n1	-1%	4%	-7	1%	?	0%
CC(=O)Nc1ccc(NC(=O)CCc2nc3sc4c(c3c(=O)[nH]2)CCCC4)cc1	-1%	0%	2	-3%	-1%	-18%
COc1c(C)cc(Br)cc1C(=O)Nc1ccc(Cc2ccncc2)cc1	?	?	-79*	16µM*	?	?
CCCSC1=C(C#N)C(c2ccc(OC)cc2)C2=C(CC(C)(C)CC2=O)N1 (centres undefined)	1%	10%	-30	?	4.1µM*	5.2µM*
COC(=O)Cc1ccc(OC(=O)c2cccc(S(=O)(=O)N3CCN(C)CC3)c2)cc1	0%	-50%	10	-3%	-23%	6%
O=C(/C=C/c1ccccc1)OCc1ccccc1	/	-3%	/	1%	-27%	?
COc1cc(CN2CC(=O)N(c3ccc(C)c(C)c3)C2=S)cc(OC)c1OC	-2%	?	-6	24%	?	?
CNc1cncc(-c2cccc(NS(C)(=O)=O)c2)n1	/	/	-21	/	?	?
COc1ccccc1C(=O)OCc1cc(=O)n2c(C)csc2n1	/	/	/	/	-29%	4%
O=C(NCCc1ccccc1)c1nnc(Cc2cccc(F)c2)o1	/	/	/	/	-23%	-12%
CS(=O)(=O)c1nc(S(=O)(=O)c2ccc(Cl)cc2)c(NCCCN2CCCC2=O)s1	-6%	0%	-1	2%	15%	-1%
CCCCNC(=O)c1cn(CC)c2ccc(S(=O)(=O)N3CCCCCC3)cc2c1=O	-1%	2%	-21	3%	?	-28%
COC(=O)c1cc(NC2(c3ccccc3)C(=O)c3ccccc3C2=O)cc(C(=O)OC)c1	13%	/	/	/	-28%	-15%
